Experimental data from paper PMC5540273 (PLoS ONE, 2017).

Key:
Details in all cases: concentration: 1 μM, replicates: in singlicate; n = 1
MAP4K2 = system: MAP4K2
MAP4K3 = system: MAP4K3
MAP4K4 = system: MAP4K4
MAP4K5 = system: MAP4K5
MAPKAPK2 = system: MAPKAPK2
MAPKAPK5 = system: MAPKAPK5
MARK1 = system: MARK1
MARK2 = system: MARK2
MARK3 = system: MARK3
MARK4 = system: MARK4
MAST1 = system: MAST1
MEK1 = system: T1, MEK1
T1 construct: gene MAP2K1

MEK2 = system: T2, MEK2
T2 construct: gene MAP2K2

MEK3 = system: T3, MEK3
T3 construct: gene MAP2K3

MEK4 = system: T4, MEK4
T4 construct: gene MAP2K4

MEK5 = system: T5, MEK5
T5 construct: gene MAP2K5

MEK6 = system: T6, MEK6
T6 construct: gene MAP2K6

MELK = system: MELK
MERTK = system: MERTK
MET = system: MET
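Note: KINOMEscan kinase panel screen.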

Row | SMILES | %Inh (MAP4K2) | %Inh (MAP4K3) | %Inh (MAP4K4) | %Inh (MAP4K5) | %Inh (MAPKAPK2) | %Inh (MAPKAPK5) | %Inh (MARK1) | %Inh (MARK2) | %Inh (MARK3) | %Inh (MARK4) | %Inh (MAST1) | %Inh (MEK1) | %Inh (MEK2) | %Inh (MEK3) | %Inh (MEK4) | %Inh (MEK5) | %Inh (MEK6) | %Inh (MELK) | %Inh (MERTK) | %Inh (MET)
1 | CCn1c(-c2c(N)noc2C)nc2cnccc21 [SB-737856] | 0% | 2% | 10% | 0% | 19% | 0% | 0% | 0% | 0% | 0% | 0% | 0% | 2% | 0% | 0% | 32% | 70% | 0% | 1% | 0%
2 | CC[C@@H]1CO[C@H](C(=O)Nc2ccccc2)CN1c1cc(-c2ccc3c(N)n[nH]c3c2)nc(NC)n1 [GSK2376236] | 0% | 0% | 0% | 0% | 0% | 0% | 0% | 5% | 0% | 0% | 0% | 5% | 13% | 0% | 0% | 0% | 0% | 56% | 3% | 0%
3 | Nc1nccc(-c2c(-c3ccc(F)cc3)ncn2C2CCN(Cc3ccccc3)CC2)n1 [SB-219980] | 19% | 16% | 10% | 73% | 0% | 0% | 5% | 1% | 0% | 1% | 4% | 7% | 9% | 19% | 38% | 28% | 21% | 15% | 0% | 0%
4 | CCc1ccc(-c2ccc3c(c2)-c2n[nH]cc2S(=O)(=O)N3C)cc1 | 0% | 15% | 15% | 12% | 0% | 0% | 0% | 0% | 0% | 0% | 0% | 10% | 86% | 13% | 0% | 8% | 0% | 9% | 0% | 0%
5 | O=C(Nc1n[nH]c2nc(-c3cccs3)c(Br)cc12)C1CC1 [SB-735297] | 0% | 0% | 0% | 0% | 0% | 10% | 1% | 0% | 20% | 6% | 26% | 0% | 0% | 34% | 99.3% | 68% | 0% | 15% | 15% | 0%
6 | Cc1ccc(NC(=O)Nc2ccc(Cl)cc2)cc1-c1ccc(C(=O)Nc2ccncc2)cc1 [GSK1398472] | 0% | 0% | 5% | 6% | 19% | 0% | 0% | 0% | 0% | 1% | 0% | 0% | 0% | 0% | 26% | 11% | 0% | 0% | 0% | 0%
7 | Cc1ccc(NC(=O)Nc2ccc(Cl)c(C(F)(F)F)c2)cc1-c1ccc(C(=O)Nc2ccncc2)cc1 [GSK1398470] | 0% | 8% | 29% | 12% | 7% | 0% | 0% | 13% | 8% | 0% | 0% | 0% | 0% | 0% | 24% | 29% | 0% | 13% | 0% | 13%
8 | CCCCc1nn2ncccc2c1-c1ccnc(NC2CC2)n1 [GW684374] | 0% | 0% | 0% | 0% | 0% | 0% | 0% | 0% | 0% | 0% | 0% | 0% | 0% | 8% | 7% | 9% | 10% | 15% | 5% | 0%
9 | Nc1ncnc2occ(-c3ccc4c(c3)CCN4C(=O)Cc3cc(F)ccc3F)c12 [GSK2645446] | 0% | 35% | 0% | 11% | 11% | 0% | 0% | 0% | 0% | 0% | 0% | 0% | 0% | 0% | 2% | 92.3% | 0% | 3% | 34% | 0%
10 | Cc1cccc2c(-c3ccncn3)c(-c3ccc(F)cc3)nn12 [GW515532] | 0% | 12% | 7% | 0% | 8% | 0% | 0% | 0% | 5% | 0% | 7% | 0% | 0% | 0% | 19% | 10% | 0% | 0% | 15% | 0%
11 | Fc1ccc(-c2nc3n(c2-c2ccncc2)CCS3)cc1 [GI98581] | 0% | 0% | 26% | 11% | 1% | 0% | 0% | 0% | 0% | 12% | 0% | 0% | 0% | 0% | 12% | 14% | 0% | 5% | 12% | 0%
12 | Cc1ccccc1-c1cc(-c2c[nH]nc2-c2ccccn2)ccn1 [GW680061] | 0% | 0% | 0% | 0% | 24% | 0% | 0% | 0% | 0% | 0% | 6% | 0% | 0% | 0% | 4% | 5% | 0% | 0% | 16% | 0%
13 | COc1ccc(Nc2nccc(N3CCC(NC(=O)C(C)c4ccc(Cl)cc4)CC3)n2)cc1 (stereo not drawn) [GSK1379812] | 0% | 0% | 3% | 0% | 6% | 0% | 15% | 19% | 0% | 22% | 0% | 0% | 0% | 0% | 5% | 10% | 0% | 0% | 22% | 0%
14 | COc1ccc(Nc2nccc(-c3ccc(NC(=O)c4cc5cc(F)ccc5[nH]4)cc3)n2)cc1 [GSK1229496] | 0% | 0% | 0% | 0% | 0% | 0% | 0% | 0% | 0% | 0% | 0% | 0% | 0% | 20% | 0% | 6% | 0% | 0% | 18% | 0%
15 | Cc1c(Cn2c3ccccc3n3c(=O)cc(N4CCOCC4)nc23)cccc1C(F)(F)F [GSK2306394] | 2% | 0% | 11% | 8% | 0% | 0% | 0% | 0% | 0% | 0% | 0% | 0% | 0% | 0% | 17% | 59% | 0% | 66% | 33% | 0%
16 | COc1ccc(CSc2nnc(-c3ccc4nccn4c3)o2)cc1C(F)(F)F | 37% | 16% | 7% | 3% | 33% | 27% | 10% | 44% | 0% | 6% | 0% | 13% | 21% | 43% | 51% | 0% | 0% | 16% | 5% | 2%
17 | CC(C)c1ccc(O)cc1Nc1ccnc2ccc(C(F)(F)F)cc12 [GW482059] | 0% | 0% | 26% | 37% | 16% | 0% | 0% | 0% | 0% | 6% | 0% | 0% | 0% | 0% | 22% | 1% | 0% | 5% | 13% | 0%
18 | Fc1ccc(-c2nn3cccc(F)c3c2-c2ccncc2)cc1 [GW475620] | 0% | 10% | 47% | 24% | 29% | 0% | 1% | 0% | 0% | 4% | 0% | 0% | 0% | 0% | 29% | 8% | 0% | 41% | 3% | 0%
19 | CC(=O)c1c(C)c2cnc(Nc3ccn(C)n3)nc2n(C2CCCC2)c1=O | 0% | 24% | 0% | 0% | 0% | 0% | 0% | 0% | 12% | 0% | 0% | 0% | 0% | 13% | 0% | 0% | 4% | 1% | 0% | 0%
20 | CNc1cc(-c2ccc3c(N)n[nH]c3c2)nc(N)n1 [GSK2224810] | 22% | 20% | 0% | 0% | 49% | 0% | 0% | 7% | 0% | 0% | 18% | 2% | 0% | 0% | 18% | 37% | 14% | 48% | 31% | 0%
21 | CS(=O)(=O)Cc1ccc(Nc2nccc(-c3c(-c4cccc(NC(=O)C5CCCCC5)c4)nn4ncccc34)n2)cc1 [GSK350559] | 36% | 0% | 0% | 10% | 0% | 39% | 37% | 0% | 0% | 5% | 39% | 32% | 19% | 42% | 16% | 98.3% | 0% | 0% | 12% | 10%
